# Screens: PubChem, Paczesny and Yang Labs, IUPUI and University of Michigan
# This excerpt belongs to a sample that is enriched for hits.
# ST2 IL33 inh: inhibitors of human ST2 (IL1RL1) binding to IL-33, primary screen, biochemical, AlphaLISA | AlphaLISA ST2-Fc/biotin-IL-33 interaction, 1 h | inhibition, % for hits at 17 µM | 78,000 compounds, 2.3% hits; in the data active = inhibition above about 30%
# Target sequence (Q01638 whole entry, looked up): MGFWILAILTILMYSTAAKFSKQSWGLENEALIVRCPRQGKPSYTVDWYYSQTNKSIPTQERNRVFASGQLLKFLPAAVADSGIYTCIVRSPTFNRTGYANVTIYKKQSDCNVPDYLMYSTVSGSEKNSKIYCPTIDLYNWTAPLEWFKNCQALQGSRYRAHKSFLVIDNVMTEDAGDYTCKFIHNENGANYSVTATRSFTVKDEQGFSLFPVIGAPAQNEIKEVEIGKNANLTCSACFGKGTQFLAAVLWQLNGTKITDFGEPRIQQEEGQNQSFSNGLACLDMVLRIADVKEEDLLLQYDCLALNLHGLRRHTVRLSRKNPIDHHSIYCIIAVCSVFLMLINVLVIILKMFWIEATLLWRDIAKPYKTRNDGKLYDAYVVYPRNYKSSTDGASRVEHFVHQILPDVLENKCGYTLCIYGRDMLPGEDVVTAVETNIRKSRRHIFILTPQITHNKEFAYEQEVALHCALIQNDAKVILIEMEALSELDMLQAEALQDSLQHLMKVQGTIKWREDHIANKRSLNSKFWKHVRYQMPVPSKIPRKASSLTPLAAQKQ
# Active calls of the source: *; i = inactive.
SMILES,ST2 IL33 inh
COc1cc(NC(=O)/C=C/c2ccccc2)c2ncccc2c1,35%*
CC(C)(O)C#Cc1ccc(C(=O)N[C@@H]2c3ccccc3C[C@@H]2O)o1,i
CC1=C(C(=O)OCC2CCCO2)C(c2cccnc2)C2=C(CC(C)(C)CC2=O)N1 (centres undefined),i
CC/C=C(\C)C(O)C(C)C(=O)NCC(=O)C(C)C(O)C(C)C(=O)O (centres undefined),i
O=C1c2ccccc2NC(c2ccc(F)cc2)N1c1ccc(F)cc1 (centres undefined),i
Cc1ccc(C(NC(=O)CN2C(=O)c3ccccc3C2=O)c2ccccc2)cc1 (centres undefined),i
[O-][n+]1cccc2c(Br)cc(Br)c(O)c21,30%*
CCCCNC(=O)c1cc2cc3cc(OC)ccc3nc2s1,i
CCOC(=O)c1ccc2[nH]cc(C(=O)c3ccccc3)c(=O)c2c1,i
CC(=O)N1c2c(cc(Br)cc2S(=O)(=O)N2CC=C(c3ccccc3)CC2)CC1C (centres undefined),i
NS(=O)(=O)c1cccc(NC(=O)c2cc(I)ccc2Cl)c1,i
COc1ccc(C=C2c3cc([N+](=O)[O-])cc([N+](=O)[O-])c3-c3c2cc([N+](=O)[O-])cc3[N+](=O)[O-])cc1,51%*
Cc1ccc(C2=N/C(=C\c3cccc(F)c3)C(=O)O2)cc1[N+](=O)[O-],i
CCc1nc2ccccc2c(N)c1C (tested in a mixture with another compound),i
COc1ccc(C2C(C#N)=C(N)Oc3cc(C)oc(=O)c32)cc1OCc1ccccc1 (centres undefined),32%*
Cc1cccc(C)c1OCC(O)CN1CCOCC1 (centres undefined),i
CCN(CC)C(=O)C1CCCN(Cc2cccc(OC)c2)C1 (centres undefined),i
CCN(CC)C(=O)Cc1c(C(=O)O)[nH]c2ccccc12,i
CN(CC(O)Cn1c2ccccc2c2ccccc21)S(=O)(=O)c1ccc(Br)cc1 (centres undefined),i
CN(Cc1cccc2ncccc12)C(=O)c1cccc(-c2ccc(O)cc2)c1,i
COC(=O)C(NC(=O)c1cc(OC)c(OC)c(OC)c1)C(C)C (centres undefined),i
COc1cc(C=C2C(=O)OC(C)(C)OC2=O)cc(Br)c1O,i
Cc1nn(S(=O)(=O)c2ccc(Br)cc2)c(C)c1Sc1ccccc1,i
CC(C)=CCC/C(C)=C/CC/C(C)=C/Cc1c(O)c(Cl)c(C)c(C=O)c1O,i
N#C/C(=C\c1ccc(Cl)cc1)c1nc(C2CC2)cs1,66%*
SMILES,ST2 IL33 inh
CNC(=O)[C@@H]1C[C@@H](N)CN1S(=O)(=O)N1CCc2ccccc2C1,i
O=C(O)c1ccc(NC(=O)c2cc(S(=O)(=O)N3CCOCC3)cs2)cc1,i
COc1ccc(OCC(=O)Nc2ccc(OC)cc2[N+](=O)[O-])cc1,i
CCc1ccc(NS(=O)(=O)c2ccc(OC)c(OC)c2)cc1,i
Cc1cccnc1NCCNC(=O)c1nc2ccccc2c(=O)[nH]1,i
COc1ccc2c(=O)c(-c3ccc4c(c3)OCCCO4)coc2c1,i
COc1ccc(NC(=O)CN2C(=O)c3ccc([N+](=O)[O-])cc3C2=O)c(OC)c1,i
CCN1/C(=c2/sc3nc4ccccc4n3c2=O)C=Cc2cc(C)ccc21,i
CCSC1=N/C(=C2\C=Cc3ccccc3N2CC)C(=O)S1,73%*
OCCn1c(-c2ccc(F)cc2)csc1=Nc1ccccc1,36%*
COc1cc(CN2CCN(c3ccccc3OC)CC2)c([N+](=O)[O-])cc1OC,i
Cc1cc(C)c(/C=C/C(=O)c2cccs2)c(C)c1,44%*
O=C(COc1ccc2c(c1)C(=O)CC1(CCCCC1)O2)NCc1ccc(F)cc1,i
CN(CC1CCCO1)c1nc(-c2ccc([N+](=O)[O-])cc2)cs1 (centres undefined),54%*
Cc1ccc(N=Cc2nc(-c3ccc(Br)cc3)oc2O)c(C)c1,i
O=c1c2c(nc(SCc3ccccc3Cl)n1-c1ccc(F)cc1)CCS2,i
CC(C)N=C(NS(=O)(=O)c1cccs1)c1ccccc1,i
O=C(NCC1CCCN(C(=O)c2cncs2)C1)c1cccc2ccccc12 (centres undefined),i
COc1ccc(-c2csc(=Nc3ccccc3)n2CCO)cc1F,48%*
CC1=C(C(=O)Nc2ccc(C)cn2)C(c2cccnc2)C2=C(CC(C)(C)CC2=O)N1 (centres undefined),i
COC(=O)C1=C(NC(=O)c2ccccc2F)CCS1,39%*
COc1ccc(S(=O)(=O)Nc2ccccc2C)cc1,i
O=C1CCCN1C1CCCN(Cc2ccccc2-c2ccccc2)C1 (centres undefined),i
Cc1cc(C)n(CC(=O)Nc2ccc(F)cc2F)c(=O)c1C#N,i
O=C(c1cccn1-c1nnc(N2CCCCC2)s1)N1CCN(C2CCCCC2)CC1,i
O=C(NCc1ccccc1)C1CC12CCN(C(=O)/C=C/c1cccs1)CC2 (centres undefined),i
O=C(CCCCCN1C(=O)c2ccccc2C1=O)Nc1cccc(C(F)(F)F)c1,i
Cc1c(CN2CCC3(CC2)C(=O)NCCN3C)[nH]c2c(C)cccc12,30%*
Cc1cc(C)nc(SCC(=O)Nc2ncc(Cc3cccc(C(F)(F)F)c3)s2)n1,i
